{"source": "PubChem BioAssay (NCATS)", "key": {"[1]": {"experiment": "Cytotoxicity counterscreen for inhibitors of SARS-CoV-2 cell entry (AID 1645845); further: nearly all actives have a fitted effect of over 50% in size", "in_short": "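HEK293-ACE2 cells (Expi293F stably expressing human ACE2) seeded overnight, then compound for 1 h plus 48 h at 37C. Viability as ATP content by luminescence; normalized to wells with cells and media-only wells.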"}, "[2]": {"experiment": "Primary qHTS to identify inhibitors of SARS-CoV-2 cell entry (AID 1645846); further: nearly all actives have a fitted effect of over 45% in size; further: potency means the concentration at half of the fitted maximal effect", "details": "activity change, negative = inhibition: at 57.1 µM (top of the series) unless noted", "in_short": "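Entry measured by luciferase signal 48 h after adding SARS-CoV-2-S pseudotyped MLV particles to HEK293-ACE2 cells preincubated 1 h with compounds. Normalisation: bald particles and spike particles.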"}}, "note": "Values joined by “and” are separate entries in the source; they are usually repeats but may differ in a detail not shown here. Equal entries are not always repeated. Results filed as inconclusive are left out. A call without a number means that no potency is given here. Active and inactive are the calls of the source. The call rests on the fitted dose curve."}
{"smiles": "O=C(O)CN(CCN(CC(=O)O)CC(=O)O)CCN(CC(=O)O)CC(=O)O", "values": [{"measurement": "Potency", "setting": "[1]", "result": "inactive"}, {"measurement": "Potency", "setting": "[2]", "result": "inactive"}]}
{"smiles": "CC(=O)[C@@]1(O)CC[C@H]2[C@@H]3C[C@H](C)C4=CC(=O)C=C[C@]4(C)[C@@]3(F)[C@@H](O)C[C@@]21C", "values": [{"measurement": "Potency", "setting": "[1]", "result": "inactive"}, {"measurement": "activity change, negative = inhibition", "setting": "[2]", "result": 1.04, "unit": "%"}]}
{"smiles": "O=C(c1ccccc1)c1ccccc1", "values": [{"measurement": "Potency", "setting": "[1]", "result": "inactive"}, {"measurement": "Potency", "setting": "[2]", "result": "inactive"}]}
{"smiles": "NS(=O)(=O)c1cc2c(cc1Cl)NC(C(Cl)Cl)NS2(=O)=O", "note": "(stereo not given)", "values": [{"measurement": "Potency", "setting": "[1]", "result": "inactive"}, {"measurement": "activity change, negative = inhibition", "setting": "[2]", "result": "-2.02% and -6.06%"}]}
{"smiles": "CCCCCCCCCCOc1cc2c(=O)c(C(=O)OCC)c[nH]c2cc1OCC", "values": [{"measurement": "outcome", "setting": "[1]", "result": "inactive [at 5.25 µM]"}, {"measurement": "activity change, negative = inhibition", "setting": "[2]", "result": "-22.6% [at 5.25 µM]"}]}
{"smiles": "CC1c2ccccc2CN1NC(=O)c1ccc(Cl)c(S(N)(=O)=O)c1", "note": "(stereo not given)", "values": [{"measurement": "Potency", "setting": "[1]", "result": "inactive"}, {"measurement": "activity change, negative = inhibition", "setting": "[2]", "result": -22.6, "unit": "%"}]}
{"smiles": "CC(=O)OC(C)C[N+](C)(C)C", "note": "(stereo not given)", "values": [{"measurement": "Potency", "setting": "[1]", "result": "inactive"}, {"measurement": "Potency", "setting": "[2]", "result": "inactive"}]}
{"smiles": "CC(=O)NS(=O)(=O)c1ccc(N)cc1", "values": [{"measurement": "Potency", "setting": "[1]", "result": "inactive"}, {"measurement": "Potency", "setting": "[2]", "result": "inactive"}]}
{"smiles": "CCC(Cc1c(I)cc(I)c(N)c1I)C(=O)O", "note": "(stereo not given)", "values": [{"measurement": "Potency", "setting": "[1]", "result": "inactive"}, {"measurement": "Potency", "setting": "[2]", "result": "inactive"}]}
{"smiles": "CCCNC(C)C(=O)Nc1c(C)csc1C(=O)OC", "note": "(stereo not given)", "values": [{"measurement": "Potency", "setting": "[1]", "result": "inactive"}, {"measurement": "Potency", "setting": "[2]", "result": "inactive"}]}
{"smiles": "CC(=O)Oc1cccc(O)c1", "values": [{"measurement": "Potency", "setting": "[1]", "result": "inactive"}, {"measurement": "activity change, negative = inhibition", "setting": "[2]", "result": -13.8, "unit": "%"}]}
{"smiles": "CN[C@@H]1CCc2[nH]c3ccc(C(N)=O)cc3c2C1", "values": [{"measurement": "Potency", "setting": "[1]", "result": "inactive"}, {"measurement": "activity change, negative = inhibition", "setting": "[2]", "result": -34.4, "unit": "%"}]}
{"smiles": "Cc1c(F)c(N2CCNC(C)C2)cc2c1c(=O)c(C(=O)O)cn2C1CC1", "note": "(stereo not given)", "values": [{"measurement": "Potency", "setting": "[1]", "result": "inactive"}, {"measurement": "activity change, negative = inhibition", "setting": "[2]", "result": -25.6, "unit": "%"}]}
{"smiles": "OC[C@@H](O)[C@@H](O[C@@H]1O[C@H](CO)[C@H](O)[C@H](O)[C@H]1O)[C@H](O)[C@@H](O)CO", "values": [{"measurement": "Potency", "setting": "[1]", "result": "inactive"}, {"measurement": "Potency", "setting": "[2]", "result": "inactive"}]}
{"smiles": "CC(=O)Nc1ccccc1", "values": [{"measurement": "Potency", "setting": "[1]", "result": "inactive"}, {"measurement": "activity change, negative = inhibition", "setting": "[2]", "result": 4.61, "unit": "%"}]}
{"smiles": "CC(CCc1ccccc1)NCC(O)c1ccc(O)c(C(N)=O)c1", "note": "(stereo not given)", "values": [{"measurement": "Potency", "setting": "[1]", "result": "inactive"}, {"measurement": "activity change, negative = inhibition", "setting": "[2]", "result": -28.2, "unit": "%"}]}
{"smiles": "Cn1c(=O)c2[nH]cnc2n(C)c1=O", "values": [{"measurement": "Potency", "setting": "[1]", "result": "inactive"}, {"measurement": "activity change, negative = inhibition", "setting": "[2]", "result": "-18.5% and -12.1%"}]}
{"smiles": "CO[C@@]1(NC(=O)Cc2cccs2)C(=O)N2C(C(=O)O)=C(COC(N)=O)CS[C@@H]21", "values": [{"measurement": "Potency", "setting": "[1]", "result": "inactive"}, {"measurement": "Potency", "setting": "[2]", "result": "inactive"}]}
{"smiles": "CC(C)=CCC/C(C)=C/CO", "values": [{"measurement": "Potency", "setting": "[1]", "result": "inactive"}, {"measurement": "activity change, negative = inhibition", "setting": "[2]", "result": 2.42, "unit": "%"}]}
{"smiles": "CCC(=O)c1c(O)cc(O)cc1O", "values": [{"measurement": "Potency", "setting": "[1]", "result": "inactive"}, {"measurement": "activity change, negative = inhibition", "setting": "[2]", "result": -5.3, "unit": "%"}]}
{"smiles": "CC(=O)O[C@@H]1CC2C3CCc4cc(OC(=O)c5ccccc5)ccc4C3CCC2(C)[C@H]1OC(C)=O", "note": "(stereo not given in full)", "values": [{"measurement": "Potency", "setting": "[1]", "result": "inactive"}, {"measurement": "activity change, negative = inhibition", "setting": "[2]", "result": 4.28, "unit": "%"}]}
{"smiles": "COc1cc(C)c(/C=C/C(C)=C/C=C/C(C)=C/C(=O)O)c(C)c1C", "values": [{"measurement": "Potency", "setting": "[1]", "result": "inactive"}, {"measurement": "activity change, negative = inhibition", "setting": "[2]", "result": -1.85, "unit": "%"}]}
{"smiles": "CCCCOC(=O)c1ccc(N)cc1", "values": [{"measurement": "Potency", "setting": "[1]", "result": "inactive"}, {"measurement": "Potency", "setting": "[2]", "result": "inactive"}]}
{"smiles": "C[N+](C)(C)CCCCCC[N+](C)(C)C", "values": [{"measurement": "Potency", "setting": "[1]", "result": "inactive"}, {"measurement": "activity change, negative = inhibition", "setting": "[2]", "result": -3.21, "unit": "%"}]}
{"smiles": "Cc1cc(OI)c(C(C)C)cc1-c1cc(C(C)C)c(OI)cc1C", "values": [{"measurement": "Potency", "setting": "[1]", "result": "inactive"}, {"measurement": "Potency", "setting": "[2]", "result": "inactive"}]}
{"smiles": "CC(=O)N(c1onc(C)c1C)S(=O)(=O)c1ccc(N)cc1", "values": [{"measurement": "Potency", "setting": "[1]", "result": "inactive"}, {"measurement": "Potency", "setting": "[2]", "result": "inactive"}]}
{"smiles": "NC(N)=NCCN1CCCCCCC1", "values": [{"measurement": "activity change, negative = cytotoxicity", "setting": "[1]", "result": "0.589% [at 0.702 µM] (inactive)"}, {"measurement": "outcome", "setting": "[2]", "result": "inactive [at 0.702 µM]"}]}
{"smiles": "O=C(O)CCC(=O)O", "values": [{"measurement": "Potency", "setting": "[1]", "result": "inactive"}, {"measurement": "Potency", "setting": "[2]", "result": "inactive"}]}
{"smiles": "O=C(O)c1cc(O)c(O)c(O)c1", "values": [{"measurement": "Potency", "setting": "[1]", "result": "inactive"}, {"measurement": "Potency", "setting": "[2]", "result": "inactive"}]}
{"smiles": "O=C(CCOCCOCCOCCOCCC(=O)Nc1c(I)cc(I)c(C(=O)O)c1I)Nc1c(I)cc(I)c(C(=O)O)c1I", "values": [{"measurement": "Potency", "setting": "[1]", "result": "inactive"}, {"measurement": "Potency", "setting": "[2]", "result": "inactive"}]}
{"smiles": "CN1C[C@H](C(=O)N[C@]2(C)O[C@@]3(O)[C@@H]4CCCN4C(=O)[C@H](Cc4ccccc4)N3C2=O)C=C2c3cccc4[nH]cc(c34)C[C@H]21", "values": [{"measurement": "Potency", "setting": "[1]", "result": "inactive"}, {"measurement": "activity change, negative = inhibition", "setting": "[2]", "result": -28.9, "unit": "%"}]}
{"smiles": "NCCNCCNCCNCCN", "values": [{"measurement": "outcome", "setting": "[1]", "result": "inactive [at 11.3 µM]"}, {"measurement": "activity change, negative = inhibition", "setting": "[2]", "result": "4.56% [at 11.3 µM]"}]}
{"smiles": "CCO/C([O-])=N/c1c[n+](N2CCOCC2)no1", "values": [{"measurement": "Potency", "setting": "[1]", "result": "inactive"}, {"measurement": "Potency", "setting": "[2]", "result": "inactive"}]}
{"smiles": "C[C@H](NC(CCc1ccccc1)C(=O)O)C(=O)N1CCC[C@H]1C(=O)O", "note": "(stereo not given in full)", "values": [{"measurement": "Potency", "setting": "[1]", "result": "inactive"}, {"measurement": "Potency", "setting": "[2]", "result": "inactive"}]}
{"smiles": "N#C[C@H]1C[C@H]2C[C@@H]2N1C(=O)[C@@H](N)C12CC3CC(CC(O)(C3)C1)C2", "values": [{"measurement": "Potency", "setting": "[1]", "result": "inactive"}, {"measurement": "activity change, negative = inhibition", "setting": "[2]", "result": -17.5, "unit": "%"}]}
{"smiles": "CCCCC(O)/C=C(C)/C=C/C=C/C(=O)N1CCCC1=O", "note": "(stereo not given)", "values": [{"measurement": "Potency", "setting": "[1]", "result": "inactive"}, {"measurement": "activity change, negative = inhibition", "setting": "[2]", "result": -3.29, "unit": "%"}]}
{"smiles": "CCCCCCCCCCC[C@@H](C[C@@H]1OC(=O)[C@H]1CCCCCC)OC(=O)[C@H](CC(C)C)NC=O", "values": [{"measurement": "Potency", "setting": "[1]", "result": "inactive"}, {"measurement": "activity change, negative = inhibition", "setting": "[2]", "result": 0.353, "unit": "%"}]}
{"smiles": "CC(C)(Oc1ccc(C2CC2(Cl)Cl)cc1)C(=O)O", "note": "(stereo not given)", "values": [{"measurement": "Potency", "setting": "[1]", "result": "inactive"}, {"measurement": "Potency", "setting": "[2]", "result": "inactive"}]}
{"smiles": "C[N+](C)(C)CCOC(N)=O", "values": [{"measurement": "Potency", "setting": "[1]", "result": "inactive"}, {"measurement": "Potency", "setting": "[2]", "result": "inactive"}]}
{"smiles": "Cc1cc(O)cc2c1O[C@](C)(CCC[C@H](C)CCC[C@H](C)CCCC(C)C)CC2", "values": [{"measurement": "Potency", "setting": "[1]", "result": "inactive"}, {"measurement": "Potency", "setting": "[2]", "result": "inactive"}]}
{"smiles": "CC(C(=O)O)c1ccc(/C=C2\\CCCCC2=O)cc1", "note": "(stereo not given)", "values": [{"measurement": "Potency", "setting": "[1]", "result": "inactive"}, {"measurement": "Potency", "setting": "[2]", "result": "inactive"}]}
{"smiles": "CCCCOC(=O)c1ccc(O)cc1", "values": [{"measurement": "Potency", "setting": "[1]", "result": "inactive"}, {"measurement": "Potency", "setting": "[2]", "result": "inactive"}]}
{"smiles": "Cc1c[nH]c2ccccc12", "values": [{"measurement": "Potency", "setting": "[1]", "result": "inactive"}, {"measurement": "activity change, negative = inhibition", "setting": "[2]", "result": -24.2, "unit": "%"}]}
{"smiles": "CC(C)(C)NC[C@H](O)COc1cccc2c1CCCC2=O", "values": [{"measurement": "Potency", "setting": "[1]", "result": "inactive"}, {"measurement": "activity change, negative = inhibition", "setting": "[2]", "result": -5.98, "unit": "%"}]}
{"smiles": "Nc1nc(Cl)nc2c1ncn2[C@@H]1O[C@H](CO)[C@@H](O)[C@@H]1F", "values": [{"measurement": "Potency", "setting": "[1]", "result": "inactive"}, {"measurement": "Potency", "setting": "[2]", "result": "22.4 µM (active)"}]}
